Test results reported in PubChem BioAssay AID623888 (Vanderbilt Specialized Chemistry Center, 2012).

Molecular target: Metabotropic glutamate receptor 3 (Rattus norvegicus) (UniProt P31422)
Assay: PubChem AID 623888
Details: HEK/GIRK rat mGlu3, thallium flux fluorescence, Schild, at 3 µM; % glutamate max: glutamate max response with compound, stronger effect = lower value; glutamate EC50 fold shift: stronger effect = higher value

Metabotropic glutamate receptor 3 (Rattus norvegicus), sequence (P31422 whole entry, looked up): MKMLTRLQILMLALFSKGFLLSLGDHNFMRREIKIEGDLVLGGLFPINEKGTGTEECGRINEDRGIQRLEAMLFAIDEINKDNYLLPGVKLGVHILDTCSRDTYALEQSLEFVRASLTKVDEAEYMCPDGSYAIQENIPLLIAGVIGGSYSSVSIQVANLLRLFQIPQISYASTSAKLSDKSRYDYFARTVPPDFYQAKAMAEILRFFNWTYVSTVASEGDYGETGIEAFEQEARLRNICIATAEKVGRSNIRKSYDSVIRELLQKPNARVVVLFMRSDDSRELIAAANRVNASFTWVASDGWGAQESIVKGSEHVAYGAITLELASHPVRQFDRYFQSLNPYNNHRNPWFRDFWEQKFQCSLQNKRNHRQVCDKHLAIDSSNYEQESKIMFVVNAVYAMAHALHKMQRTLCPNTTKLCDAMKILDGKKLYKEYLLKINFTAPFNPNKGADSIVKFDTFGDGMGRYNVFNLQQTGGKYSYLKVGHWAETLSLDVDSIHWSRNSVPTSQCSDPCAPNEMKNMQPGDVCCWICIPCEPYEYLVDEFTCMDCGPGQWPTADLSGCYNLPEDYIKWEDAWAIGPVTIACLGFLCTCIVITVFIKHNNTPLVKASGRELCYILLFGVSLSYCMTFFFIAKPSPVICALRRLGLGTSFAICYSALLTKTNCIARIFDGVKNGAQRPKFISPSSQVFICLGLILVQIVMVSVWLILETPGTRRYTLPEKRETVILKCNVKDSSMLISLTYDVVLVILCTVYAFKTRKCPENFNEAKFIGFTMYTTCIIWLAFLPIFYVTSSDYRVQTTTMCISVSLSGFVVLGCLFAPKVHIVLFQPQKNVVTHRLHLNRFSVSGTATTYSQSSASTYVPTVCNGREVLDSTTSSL

Compound `COc1ccc(C#Cc2ccc(C(=O)N3CCC[C@@H](CO)C3)cc2)cc1` has a % glutamate max of 88.9% and a glutamate EC50 fold shift of 1.48.
